Measured values reported in PubChem BioAssay (NCATS).
Records with an inconclusive call do not appear. The source made the active and inactive calls. Unless noted, the call rests on the fitted dose curve; in most records, active means well fitted curve in the direction sought with a large enough effect; inconclusive means small, poorly fitted or top-dose-only effect, or another doubt; inactive means no such curve, though single readings can be large; an effect the other way counts as inactive or inconclusive.

Assays:
[1] = molecular target: Luciferin 4-monooxygenase (Photinus pyralis) (UniProt P08659); test: Biochemical firefly luciferase enzyme assay for NPC (AID 624030);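 further: purified P. pyralis luciferase at 10 nM with luciferin and ATP substrate; 0% = DMSO and -100% = full luciferase inhibition by PTC124 control; nearly all actives have a fitted effect of over 70% in size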
Sequence of Luciferin 4-monooxygenase (Photinus pyralis) (P08659 whole entry, looked up): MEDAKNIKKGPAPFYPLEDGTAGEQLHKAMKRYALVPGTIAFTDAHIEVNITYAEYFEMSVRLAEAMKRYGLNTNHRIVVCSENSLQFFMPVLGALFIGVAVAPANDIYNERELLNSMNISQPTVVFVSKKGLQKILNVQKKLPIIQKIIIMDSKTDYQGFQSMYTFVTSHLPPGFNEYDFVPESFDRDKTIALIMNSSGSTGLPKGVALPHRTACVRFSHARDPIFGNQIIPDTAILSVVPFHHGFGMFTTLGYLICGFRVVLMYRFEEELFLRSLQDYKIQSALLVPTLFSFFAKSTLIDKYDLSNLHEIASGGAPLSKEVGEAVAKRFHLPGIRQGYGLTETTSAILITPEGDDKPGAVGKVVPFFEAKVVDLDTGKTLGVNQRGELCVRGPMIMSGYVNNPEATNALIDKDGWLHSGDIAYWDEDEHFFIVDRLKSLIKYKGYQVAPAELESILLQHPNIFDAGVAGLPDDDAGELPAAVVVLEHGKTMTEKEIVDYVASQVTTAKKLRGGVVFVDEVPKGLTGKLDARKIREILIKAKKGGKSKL
Summary of the method: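 Counter-screen for direct inhibition of the luciferase enzyme by approved-drug library compounds, run at 10 nM enzyme in 50 mM Tris acetate (final). Luminescence was read within 5 min of enzyme-buffer addition and normalized to PTC124 versus DMSO (0%).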

[2] = qHTS Assay for Identifying Gametocytocidal Compounds (AID 743244); further: potency means the concentration at half of the fitted maximal effect;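 on max response: on the % scale 0 is the no-effect control and ±100 the full control effect; actives lower the fluorescent signal which means gametocytes are killed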; details: P. falciparum 3D7 stage III-V gametocytes, alamarBlue, 72 h; max response: stronger effect = lower value
Summary of the method: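 Stage III-V P. falciparum 3D7 gametocytes, 20,000 per well, were exposed to compounds for 72 h at 37C, 5% CO2. AlamarBlue was then added for 24 h and viability was read as fluorescence at Ex 525/Em 598 nm.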

[3] = P-glycoprotein substrates identified in KB-8-5-11 adenocarcinoma cell line, qHTS therapeutic library screen (AID 1346987); further: nearly all actives have a fitted effect of over 65% in size; further: potency means the concentration at half of the fitted maximal effect
Summary of the method: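 KB-8-5-11: colchicine-selected sub-line of KB-3-1 over-expressing P-gp; assay medium lacked colchicine. 72 h drug exposure at 37 degree C, CellTiter-Glo.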

[4] = system: KB-3-1; test: Cytotoxic Profiling of Annotated Libraries Using Quantitative High-Throughput Screening (AID 1296008); details: Five cell lines viability, CellTiter-Glo ATP luminescence, 48-72 h; max response: stronger effect = lower value; further: on the % scale 0 is the no-effect control and ±100 the full control effect; nearly all actives have a fitted effect of over 60% in size
Summary of the method: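 Compounds were pin-transferred onto cells and incubated 48 or 72 hr at 37 degree Celsius, 95% humidity. CellTiter-Glo was added, plates sat 10 min at room temperature, then ATP-coupled luminescence was imaged as the viability read-out.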

[5] = system: astro; test: Drug repurposing screens with cells derived from glioblastoma tumor samples (AID 1345199); details: viability, ATP luminescence, 48 h; series mostly up to 45.9 µM; further: on the % scale 0 is the no-effect control and ±100 the full control effect; nearly all actives have a fitted effect of over 40% in size
Summary of the method: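 Four patient lines of CD133+ GBM neurospheres were screened at several concentrations; hits were retested in those lines plus three slower-growing GBM lines, using 48-hour treatment and ATP-based viability.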

[6] = Confirmation and Secondary Assay for Modulators of Hemoglobin Beta Chain Splicing at IVS2 654 locus (AID 910);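 further: per-well total GFP intensity by laser scanning cytometry after 2-day treatment; % of control where 0% means no effect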
Summary of the method: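 HeLa cells stably carrying EGFP interrupted by mutant beta-globin IVS2-654 intron (CMV-driven) were treated with compound for 2 days at 37C; corrected splicing was scored as total peak GFP intensity per well (488 nm excitation, 500-520 nm emission).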

[7] = Confirmation and Secondary Assay for Modulators of Hemoglobin Beta Chain Splicing at IVS2 705 locus (AID 930);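 further: HeLa cells stably expressing the EGFP-705 splicing reporter; GFP fluorescence per well restored by corrected splicing of the IVS2-705 intron in EGFP; % of control where 0% means no effect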
Summary of the method: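 Per-well GFP, captured at 1 x 8 µm resolution with 488 nm excitation, served as the read-out for HeLa EGFP-705 cells incubated 2 days with test compound versus DMSO.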

[8] = molecular target: Ubiquitin carboxyl-terminal hydrolase 1 (Homo sapiens) (UniProt O94782); test: Inhibitors of USP1/UAF1: Pilot qHTS (AID 504865);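 further: rhodamine fluorescence freed from ubiquitin-rhodamine substrate followed over time; top concentration of the series differs between compounds; on the % scale 0 is the no-effect control and ±100 the full control effect; nearly all actives have a fitted effect of over 35% in size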
Sequence of Ubiquitin carboxyl-terminal hydrolase 1 (Homo sapiens) (O94782 whole entry, looked up): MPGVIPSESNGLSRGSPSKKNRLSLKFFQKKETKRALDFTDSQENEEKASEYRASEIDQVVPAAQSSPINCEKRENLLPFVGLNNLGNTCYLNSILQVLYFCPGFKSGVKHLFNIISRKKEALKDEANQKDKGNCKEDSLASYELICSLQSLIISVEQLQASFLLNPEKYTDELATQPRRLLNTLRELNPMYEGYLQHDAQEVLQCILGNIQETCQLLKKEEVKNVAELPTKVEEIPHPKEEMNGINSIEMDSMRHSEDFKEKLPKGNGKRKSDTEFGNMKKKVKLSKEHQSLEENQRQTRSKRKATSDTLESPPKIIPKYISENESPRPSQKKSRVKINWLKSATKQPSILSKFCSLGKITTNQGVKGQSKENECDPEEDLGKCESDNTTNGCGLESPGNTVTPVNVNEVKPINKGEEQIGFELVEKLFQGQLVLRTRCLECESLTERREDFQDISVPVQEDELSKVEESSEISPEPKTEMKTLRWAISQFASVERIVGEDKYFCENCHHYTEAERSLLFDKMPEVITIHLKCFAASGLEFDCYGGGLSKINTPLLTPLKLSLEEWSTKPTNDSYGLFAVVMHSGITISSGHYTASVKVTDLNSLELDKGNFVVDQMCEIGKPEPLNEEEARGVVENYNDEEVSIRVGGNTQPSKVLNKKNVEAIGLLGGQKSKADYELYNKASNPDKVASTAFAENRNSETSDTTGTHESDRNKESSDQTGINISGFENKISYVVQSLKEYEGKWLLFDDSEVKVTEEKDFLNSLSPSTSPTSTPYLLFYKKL
Summary of the method: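 USP1/UAF1 complex (1nM) preincubated with compound 15 min at room temperature, then Ub-Rho substrate (150nM final) added. Fluorescence read kinetically at 480/540 nm, 6 reads every 60 seconds. Buffer: 50mM HEPES pH 7.8, 0.5mM EDTA, 0.1 mg/ml BSA, 1mM TCEP, 0.01% Tween-20.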

[9] = system: CRL-7250; test: qHTS assay to identify novel small-molecules to repurpose for Merkel cell carcinoma treatment (AID 1296009); details: MCC and control cell lines, CellTiter-Glo viability, 72 h; series mostly up to 92 µM; further: nearly all actives have a fitted effect of over 60% in size
Summary of the method: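 Cells exposed to NPC (8-point) and MIPE (11-point) compound dilutions for 72 hr at 37 degree celsius; viability read by CellTiter-Glo luminescence, normalized to no-cell and DMSO in-plate controls.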

[10] = system: Zika virus NS2B-NS3 protease (unlinked complex); test: Primary screen GU Rhodamine qHTS for Zika virus inhibitors: Unlinked NS2B-NS3 protease assay (AID 1347159); further: on the % scale 0 is the no-effect control and ±100 the full control effect; nearly all actives have a fitted effect of over 60% in size
Summary of the method: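 Noncovalent NS2B hydrophilic domain–NS3 protease domain complex (25 nM) preincubated 15 min at room temperature with compounds (up to 114 microM) in 10 mM Tris-HCl pH 8.0, 0.01% Tween 20; 1.5 microM Rhodamine110 substrate added, fluorescence change over 15 min fitted to Hill equation.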

[11] = system: Zika virus NS2B-NS3 protease (linked construct); test: Primary screen NINDS Rhodamine qHTS for Zika virus inhibitors (AID 1347160); further: on the % scale 0 is the no-effect control and ±100 the full control effect; nearly all actives have a fitted effect of over 55% in size
Summary of the method: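 Purified linked NS2B-NS3 protease (NS2B hydrophilic domain joined to NS3 protease by flexible linker), 25 nM in 10 mM Tris-HCl pH 8.0, 0.01% Tween 20. Compounds titrated, 15 min preincubation at room temperature; 1.5 microM Rhodamine110 substrate, FITC fluorescence change over 15 min.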

[12] = molecular target: Calcium and integrin-binding protein 1 (Homo sapiens) (UniProt Q99828); test: Primary qHTS for Identification of Calcium Integrin Binding Protein 1 (CIB1) Competitor (AID 1508620);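 further: GST tagged CIB1 binding a fluorescein labelled alphaIIb integrin peptide tracer; top concentration of the series differs between compounds; on the % scale 0 is the no-effect control and ±100 the full control effect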
Sequence of Calcium and integrin-binding protein 1 (Homo sapiens) (Q99828 whole entry, looked up): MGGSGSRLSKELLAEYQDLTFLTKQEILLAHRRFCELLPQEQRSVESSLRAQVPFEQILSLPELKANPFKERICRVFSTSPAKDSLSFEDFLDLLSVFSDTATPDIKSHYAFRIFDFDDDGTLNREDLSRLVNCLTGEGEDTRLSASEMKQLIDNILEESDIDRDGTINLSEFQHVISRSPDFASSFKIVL
Summary of the method: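 Fluorescence polarization competition: CIB1-GST (1 uM final) preincubated with compound 15 min at room temperature, then FITC-labeled alphaIIb peptide (100 nM final) added for another 15 min. Polarization read at Ex 480/Em 540.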

[13] = molecular target: Cytochrome P450 2D6 (Homo sapiens) (UniProt P10635); test: Cytochrome P450 family 2 subfamily D member 6 (CYP2D6) small molecule antagonists: luciferase biochemical (cell-free) qHTS assay (AID 1645840; active means well fitted curve in the direction sought with a large enough effect in the repeat runs; an effect the other way counts as inactive or inconclusive; further: potency means the concentration at half of the fitted maximal effect; nearly all actives have a fitted effect of over 55% in size)
Sequence of Cytochrome P450 2D6 (Homo sapiens) (P10635 whole entry, looked up): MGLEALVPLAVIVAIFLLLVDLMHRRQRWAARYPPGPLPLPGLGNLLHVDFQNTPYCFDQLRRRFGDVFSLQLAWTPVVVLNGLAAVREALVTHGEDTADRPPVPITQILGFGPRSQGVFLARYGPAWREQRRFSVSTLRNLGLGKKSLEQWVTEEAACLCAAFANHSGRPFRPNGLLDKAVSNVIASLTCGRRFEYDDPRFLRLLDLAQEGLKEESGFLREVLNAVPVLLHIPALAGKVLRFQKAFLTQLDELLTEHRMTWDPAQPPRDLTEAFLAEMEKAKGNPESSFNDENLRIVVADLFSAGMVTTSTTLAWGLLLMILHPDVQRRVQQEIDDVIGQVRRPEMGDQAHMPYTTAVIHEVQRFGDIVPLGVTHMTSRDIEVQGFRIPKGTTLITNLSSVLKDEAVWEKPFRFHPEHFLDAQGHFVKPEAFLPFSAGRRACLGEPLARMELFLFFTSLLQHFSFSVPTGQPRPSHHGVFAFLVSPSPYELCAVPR
Summary of the method: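 P450-Glo luminescent screen: recombinant CYP2D6 enzyme–proluciferin substrate mix preincubated with compound 10 min at room temperature, then NADPH regeneration added for 1 h at room temperature. Detection reagent added for 20 min; luciferin light read as relative luminescence units.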

[14] = molecular target: Catechol O-methyltransferase (Homo sapiens) (UniProt P21964); test: Confirmatory Screen for Target Class Profiling of Small Molecule Inhibitors of Methyltransferases (AID 1745852); details: MTase-Glo luminescence, SAH detection, recombinant enzyme; measured here: COMT max response; stronger effect = lower value; on activity change, negative = inhibition: on the % scale 0 is the no-effect control and ±100 the full control effect
Sequence of Catechol O-methyltransferase (Homo sapiens) (P21964 whole entry, looked up): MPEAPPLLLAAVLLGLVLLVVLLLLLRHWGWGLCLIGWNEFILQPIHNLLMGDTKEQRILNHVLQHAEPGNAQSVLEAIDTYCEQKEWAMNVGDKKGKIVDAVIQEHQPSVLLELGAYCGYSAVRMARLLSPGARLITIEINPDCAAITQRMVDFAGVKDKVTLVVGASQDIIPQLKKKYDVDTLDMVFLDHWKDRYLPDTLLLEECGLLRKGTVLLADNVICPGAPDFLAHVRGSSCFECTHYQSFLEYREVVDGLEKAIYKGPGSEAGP

[15] = molecular target: Guanidinoacetate N-methyltransferase (Homo sapiens) (UniProt Q14353); test: as above; details: activity change, negative = inhibition: at 57.3 µM (top of the series) unless noted
[16] = molecular target: Nicotinamide N-methyltransferase (Homo sapiens) (UniProt P40261); test: as above; details: MTase-Glo luminescence, SAH detection, recombinant enzyme; measured here: NNMT max response; stronger effect = lower value
Sequence of Nicotinamide N-methyltransferase (Homo sapiens) (P40261 whole entry, looked up): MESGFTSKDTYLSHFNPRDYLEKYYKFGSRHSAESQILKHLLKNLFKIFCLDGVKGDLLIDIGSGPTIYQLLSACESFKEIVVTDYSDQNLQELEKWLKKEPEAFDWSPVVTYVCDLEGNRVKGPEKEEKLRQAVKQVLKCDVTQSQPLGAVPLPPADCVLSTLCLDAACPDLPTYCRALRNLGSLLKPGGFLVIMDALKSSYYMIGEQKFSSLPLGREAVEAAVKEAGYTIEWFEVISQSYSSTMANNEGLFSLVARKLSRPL

[17] = molecular target: Phenylethanolamine N-methyltransferase (Homo sapiens) (UniProt P11086); test: as above; details: MTase-Glo luminescence, SAH detection, recombinant enzyme; measured here: PNMT max response; stronger effect = lower value
Sequence of Phenylethanolamine N-methyltransferase (Homo sapiens) (P11086 whole entry, looked up): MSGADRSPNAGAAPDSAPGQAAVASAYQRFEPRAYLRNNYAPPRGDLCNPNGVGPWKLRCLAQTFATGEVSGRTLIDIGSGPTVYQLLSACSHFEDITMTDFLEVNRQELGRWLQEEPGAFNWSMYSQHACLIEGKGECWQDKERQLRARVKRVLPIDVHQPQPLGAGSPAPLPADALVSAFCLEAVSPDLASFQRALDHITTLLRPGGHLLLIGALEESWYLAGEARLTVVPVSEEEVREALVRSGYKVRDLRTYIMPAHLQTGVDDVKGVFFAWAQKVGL

[18] = molecular target: Glutathione peroxidase 1 (Homo sapiens) (UniProt P07203); test: Primary qHTS Assay for Inhibitors of Recombinant Selenoprotein Glutathione Peroxidase 1 (GPX1) (AID 1845191); further: nearly all actives have a fitted effect of over 65% in size
Sequence of Glutathione peroxidase 1 (Homo sapiens) (P07203 whole entry, looked up): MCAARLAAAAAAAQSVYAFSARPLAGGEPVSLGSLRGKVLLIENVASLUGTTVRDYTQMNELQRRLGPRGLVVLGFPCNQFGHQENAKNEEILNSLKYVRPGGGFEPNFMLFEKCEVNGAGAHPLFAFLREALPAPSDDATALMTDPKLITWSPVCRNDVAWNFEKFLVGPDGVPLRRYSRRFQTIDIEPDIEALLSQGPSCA
Summary of the method: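 Recombinant GPX1 (10 nM final) was preincubated with compound for 30 min at room temperature, then reacted with 1 mM GSH, 0.5 mM CHP, 0.5 mM NADPH and 100 nM glutathione reductase; NADPH fluorescence (340/450 nm) was read at 0 and 15 min.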

[19] = molecular target: Phospholipid hydroperoxide glutathione peroxidase GPX4 (Homo sapiens) (UniProt P36969); test: Primary qHTS Assay for Inhibitors of Recombinant Selenoprotein Glutathione Peroxidase 4 (GPX4) (AID 1845192); further: on the % scale 0 is the no-effect control and ±100 the full control effect; nearly all actives have a fitted effect of over 65% in size
Sequence of Phospholipid hydroperoxide glutathione peroxidase GPX4 (Homo sapiens) (P36969 whole entry, looked up): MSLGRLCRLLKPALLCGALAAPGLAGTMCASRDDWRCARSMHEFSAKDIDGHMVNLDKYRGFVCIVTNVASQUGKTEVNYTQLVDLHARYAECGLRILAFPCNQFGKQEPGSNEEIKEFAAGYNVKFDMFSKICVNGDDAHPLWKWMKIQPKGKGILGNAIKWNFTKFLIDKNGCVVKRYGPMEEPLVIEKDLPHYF
Summary of the method: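 GR-coupled readout: 100 nM GR, 1 mM GSH, 0.5 mM NADPH; NADPH fluorescence (ex 340/em 450 nm) read at t=0 and after 15 min RT. GPX4 200 nM, preincubated 30 min with compound; substrate 0.5 mM CHP.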

[20] = molecular target: Luciferin 4-monooxygenase (Photinus pyralis) (UniProt P08659); test: Primary firefly luciferase (FLuc) qHTS assay for identification of artifact compounds. (AID 1845220); details: outcome: dose series up to 54.1 µM unless noted; further: nearly all actives have a fitted effect of over 60% in size
Summary of the method: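 qHTS, 15 min compound preincubation with substrate (10 uM luciferin, 10 uM ATP) at RT, then 10 nM FLuc; 5 min; luminescence; % inhibition vs no-enzyme/DMSO controls, 4-parameter Hill fit.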

[21] = system: Nanoluciferase (engineered Oplophorus gracilirostris luciferase); test: Primary Nanoluciferase (NLuc) qHTS assay for identification of artifact compounds. (AID 1845222);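 further: 0% = DMSO and -100% = no enzyme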
Summary of the method: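 Luminescence read-out of secreted NLuc in S16 cell conditioned medium (1:55); compounds tested with 15 min RT preincubation, then Nano-Glo substrate 1:100, 5 min. % inhibition vs no-enzyme and DMSO controls, 4-parameter Hill fit.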

[22] = Primary redox qHTS assay for identification of artifact compounds. (AID 1845223);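 further: 0% = DMSO and 100% = reference compound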
Summary of the method: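 Amplex Red (25 uM) and HRP (250 mU/mL) in HBSS, with compounds for 15 min, then 250 uM DTT for 30 min, room temperature, dark. Fluorescence 525/598 nm read; normalized to DMSO and 10 uM DA3003; Hill fit.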

[23] = system: CAOV3; test: Primary qHTS to identify gynecologic anti-cancer compounds using libraries of approved drugs and bioactive compounds (AID 1345084); details: Gynecologic cancer cell panel viability, ATPlite luminescence, 48 h; series mostly up to 57.5 µM; further: on the % scale 0 is the no-effect control and ±100 the full control effect; nearly all actives have a fitted effect of over 55% in size
Summary of the method: (§1)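 Cells, 1,000 per well, plated 16 h, then exposed 48 h at 37 C to compounds. Viability by ATPlite luminescence after 15 min at room temperature.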

[24] = system: CASKI; test: as above; details: Gynecologic cancer cell panel viability, ATPlite luminescence, 48 h; series mostly up to 57.5 µM
Summary of the method: as §1

[25] = system: Es-2; test: as above; details: Gynecologic cancer cell panel viability, ATPlite luminescence, 48 h; series mostly up to 57.5 µM
Summary of the method: as §1

[26] = system: HeLa; test: as above; details: Gynecologic cancer cell panel viability, ATPlite luminescence, 48 h; series mostly up to 57.5 µM
Summary of the method: as §1

[27] = system: Hek293T; test: as above; details: Gynecologic cancer cell panel viability, ATPlite luminescence, 48 h, control line for the selectivity index; series mostly up to 57.5 µM
Summary of the method: as §1

[28] = system: JEG-3; test: as above; details: Gynecologic cancer cell panel viability, ATPlite luminescence, 48 h; series mostly up to 57.5 µM
Summary of the method: as §1

[29] = system: OV90; test: as above; details: Gynecologic cancer cell panel viability, ATPlite luminescence, 48 h; series mostly up to 57.5 µM
Summary of the method: as §1

[30] = system: PA-1; test: as above; details: Gynecologic cancer cell panel viability, ATPlite luminescence, 48 h; series mostly up to 57.5 µM
Summary of the method: as §1

[31] = system: SKOV3; test: as above; details: Gynecologic cancer cell panel viability, ATPlite luminescence, 48 h; series mostly up to 57.5 µM
Summary of the method: as §1

[32] = system: Tov112D; test: as above; details: Gynecologic cancer cell panel viability, ATPlite luminescence, 48 h; series mostly up to 57.5 µM
Summary of the method: as §1

CNC(C)Cc1ccccc1 (centres undefined)
inactive: Potency [1] | max response [2] 7.96% | Potency [3] | max response [4] -8.49% | Potency [5]

O.O.O.O=C([O-])C(O)C(O)C(=O)[O-].O=C([O-])C(O)C(O)C(=O)[O-].[K+].[K+].[Sb].[Sb] (centres undefined)
active: Potency [2] 0.708 µM | Potency [3] 8.2 µM
inactive: max response [4] -33.9%

CCN(CC)/[N+]([O-])=N/O
inactive: Potency [6] | outcome [7] | Potency [8] | Potency [1] | Potency [3] | max response [4] -8.01% | Potency [5]

COc1cc(C2Oc3c(OC)cc(CCCO)cc3C2CO)ccc1O[C@H]1O[C@H](C)[C@@H](O)[C@H](O)[C@@H]1O (some centres undefined)
inactive: Potency [9]

N#Cc1ccc(N2CCN(C(=O)COc3ccc4[nH]cc(CCN)c4c3)CC2)cc1
inactive: Potency [3] | Potency [10] | Potency [11] | Potency [12] | Potency [18] | Potency [19] | outcome [20] | Potency [21] | Potency [22] | max response [4] -19.2% | Potency [23] | Potency [24] | Potency [25] | Potency [26] | Potency [27] | Potency [28] | Potency [29] | Potency [30] | Potency [31] | Potency [32]
2.22%: activity [17]
-2.1%: activity [14]
0.371%: activity change, negative = inhibition [15]
active: Potency [13] 19 µM
2.26%: activity [16]

Oc1ccc2c3c1O[C@H]1[C@@H](O)C=C[C@H]4[C@H](C2)NCC[C@@]341
inactive: Potency [3] | max response [4] -12.5% | Potency [5]
